The list is not random: actives were taken first. Their share in the collection is about 7.3%.
VACV Venus inh: vaccinia inhibition (Venus reporter). Vaccinia virus Venus reporter expression, fluorescence. Potency, µM (titrated, usually from 36.5 µM), inactives show top-dose activity change, negative = inhibition, hits mostly inhibitors. actives 0.46% (n = 330,000); calls by dose curve; tested in A549 cells; further: potency means the concentration at half of the fitted maximal effect; nearly all actives have a fitted effect of over 30% in size
Vaccinia mCherry: vaccinia inhibition (mCherry reporter); Vaccinia virus mCherry reporter infection, fluorescence; Potency, µM (series often up to 36.5 µM), inactives show top-dose activity change, negative = inhibition, actives largely listed as inhibitors; actives 0.63% (n = 310,000); AID 720579; calls by dose curve; tested in A549 cells; further: potency means the concentration at half of the fitted maximal effect; nearly all actives have a fitted effect of over 35% in size
FMDV inh: foot and mouth disease virus antiviral activity; FMDV antiviral cell-based qHTS; Potency, µM (top dose mostly 57.9 µM), for the others: at the highest dose activity change, negative = inhibition, most hits filed as inhibitors; actives 1.2% (n = 410,000); calls by dose curve; tested in HEK293T cells; further: read-out not given here; potency means the concentration at half of the fitted maximal effect; nearly all actives have a fitted effect of over 45% in size
HCV inh: inhibitors of hepatitis C virus infection | Huh7.5.1 HCVcc-Cre infection, luciferase reporter, 44 h | Potency, µM (titrated, usually from 41.8 µM), without a hit: at the top dose activity change, negative = inhibition, actives largely listed as inhibitors | actives 3.4% (n = 340,000); active means well fitted inhibition curve with a large enough effect; inconclusive means small, poorly fitted or top-dose-only effect, or another doubt; inactive means no such curve, though single readings can be large or run the other way; further: potency means the concentration at half of the fitted maximal effect
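Infectious HCV cell culture screen: compound-treated cells (1,000/well, pre-plated 4 h) are infected with HCVcc-Cre at roughly 0.5 moi and grown 44 h. Infection is quantified by luciferase signal after 15 min substrate incubation at room temperature.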
HCMV antiviral: human cytomegalovirus inhibition. HFF cells, HCMV-luciferase reporter, 72 h; hits give low values. activity change, negative = inhibition, % at 57.5 µM. actives 4.5% (n = 410,000). AID 1259415; in the data active means activity change below about -60%; inconclusive means no clear call, values can overlap the other calls; inactive means above about -39%
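Screen run at 2 compound doses on HFFs infected with reporter HCMV, MOI 1 PFU/cell. Luciferase activity from cell lysates at 72 h post infection gave inhibition relative to buffer-only and Salinomycin wells.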
* hit, by the source's call; i = inactive; u = inconclusive; x = no result given; [ ] = remark or other dose. On the % scale 0 is the no-effect control and ±100 the full control effect.

SMILES | VACV Venus inh | Vaccinia mCherry | FMDV inh | HCV inh | HCMV antiviral
O=C(NCc1ccccc1)c1nc(S(=O)(=O)Cc2ccc(F)cc2)ncc1Cl | -14%[7.34 µM] | -12%[7.34 µM] | 32µM* | x | -98*
COc1cc(/C=C2\C(=O)ON=C2c2ccccc2)cc(Cl)c1O | 40% | 14% | 7.1µM* | 11% | 20
CCOc1cc(S(=O)(=O)NCc2ccncc2)ccc1Cl | -18% | i | -10% | u | -84*
O=C1C(F)=CC(COC(c2ccccc2)(c2ccccc2)c2ccccc2)OC1n1cc(F)c(=O)[nH]c1=O (configuration not stated) | u | 10µM* | 3.2µM* | u | -99*
Cc1ccc(C)n1C1C(=O)N(Cc2ccc(C(C)C)cc2)c2ccc(F)cc21 (configuration not stated) | x | x | x | x | 27
Cc1ccn(CCC(=O)N2CCOc3ccc(C(O)C4CCCCC4)cc3C2)n1 (configuration not stated) | -5% | -13% | -8% | x | x
COc1cccc(CNC(=O)COC(=O)c2ccc(S(C)(=O)=O)c([N+](=O)[O-])c2)c1 | -17% | -14% | x | x | x
Cn1cc(S(=O)(=O)N2CCOCC2)cc1C(=O)Nc1ccc(Cl)c(C(F)(F)F)c1 | -14% | -14% | -30% | x | -16
Cc1ccc(SCCC(=O)NCC2CCCO2)cc1 (configuration not stated) | -20% | i | 5% | 7% | 20
CC(C)c1ccc(NC(=O)C2Cc3c(-c4ccccc4Oc4ccccc4)ccnc3O2)cc1 (configuration not stated) | 16% | 1% | -18% | x | -61*
CN1CCN(Cc2nc3ccccc3c(=O)n2Cc2nc(-c3ccc4ccccc4c3)cs2)CC1 | 13µM* | u | u | 11µM* | -76*
CCOC(=O)c1nc(S(C)(=O)=O)ncc1N1CCOCC1 | -10% | -12% | x | 3% | 4
COc1ccc2[nH]c3c(c2c1)CCN1C(=O)C(CC(=O)NCc2cccc(C(F)(F)F)c2)C[C@H](C(=O)N2CCCCC2)[C@@]31C (some centres not stated) | u | u | -22% | 11µM* | -10
CN1CCC2(CC1)CCN(C(=O)c1cccc(F)c1)CC2 | x | x | -6% | x | x
COCc1ccc([C@@H]2C[C@H]3CN(Cc4ccccc4C)C(=O)[C@]34CCCN24)o1 | x | x | 39% | -13% | -29
Cc1nn(CC(=O)O)c(C)c1C | x | x | u | 10% | -90*
COc1ccccc1-c1sc2ccccc2c1-c1ccc(O)cc1 | -21% | i | -13% | 5.6µM* | -21
CCOC(=O)c1c(/N=C/N(C)C)sc(/C=N/Nc2ccccc2)c1-c1ccccc1Cl | -21% | -19% | -5% | 6.3µM* | -17
O=[N+]([O-])c1cc(Cl)cc(/C=N/Nc2nc3ccccc3s2)c1O | -16% | -11% | -13% | 11µM* | 33
O=C(Nc1ccc2nc(SCC(=O)N3CCCC3)sc2c1)c1cccc(F)c1 | -6% | -8% | u | x | -7
CCC1CN(C(=O)C2CCN(S(=O)(=O)c3c(C)noc3/C=C/c3ccccc3F)CC2)c2cc(Cl)ccc2O1 (configuration not stated) | -12%[7.34 µM] | -11%[7.34 µM] | -12% | x | -2
CN(C(=O)C=Cc1ccccc1)c1ccccc1 | -4% | -21% | 36% | -14% | -101*
COc1ccccc1N1CCN(c2ncnc3c2nc2n3CCCC2)CC1 | -15% | -15% | u | x | -25
Cc1nc2c(OCc3ccc(OC(F)F)cc3)cccn2c1N(C)C(=O)CCC1CCCC1 | -15% | -3% | 25µM* | x | -23
O=C(Nc1ccc(-n2cccn2)cc1)C1CCCCN1Cc1cccc2c1OCO2 (configuration not stated) | x | x | -16% | -10% | -68*
SMILES | VACV Venus inh | Vaccinia mCherry | FMDV inh | HCV inh | HCMV antiviral
CC(NC(=O)C=Cc1ccco1)C(=O)NC(Cc1ccccc1)C(N)=O (configuration not stated) | x | x | x | x | 24
COc1cc(C)c(CC/C(C)=C/C=C/C(C)=O)c(C)c1C | x | x | -21% | x | x
Cc1nn(Cc2ccc(F)cc2)c2sc(C(=O)Nc3ccccc3N3CCOCC3)cc12 | -5% | -14% | -14% | u | u
COc1ccc(CNC(=S)Nc2ccccc2)cc1Cl | x | x | 28% | u | 6
CCOc1ccc(-c2nnc(SCC(=O)Nc3ccc4c(c3)c3ccccc3n4CC)n2N)cc1 | x | x | -23% | 4µM* | -61*
COC(=O)C1=C(C)N(Cc2cccc(C(F)(F)F)c2)C(=NCc2ccc3c(c2)OCO3)NC1c1ccc(Cl)cc1 (configuration not stated) | x | x | x | x | -15
Cc1ccc(C)c(-n2nnnc2SCC(=O)c2ccc3c(c2)NC(=O)CO3)c1 | x | x | u | u | -84*
CCc1ccc(/C=C2\SC(=S)N(CCCC(=O)Nc3cc(C)on3)C2=O)cc1 | -9% | i | 16µM* | x | u
FC(F)(F)COc1nc(N2CCOCC2)nc(N(c2ccccc2)c2ccccc2)n1 | u | u | u | u | -86*
CC(C)[C@H](NS(=O)(=O)c1cccc(C(F)(F)F)c1)C(=O)OCC(=O)NC(=O)NCc1ccco1 | -11% | -15% | -11% | 11µM* | 5
Cc1ccc(C(=O)N[C@@H](C)CN2C3=NC[C@H](Cc4ccccc4)N3C[C@H]2Cc2ccc(O)cc2)cc1Br | 13µM* | u | -24% | -8% | x
COC1=C(N)C(=O)c2nc(C)ccc2C1=O | 4% | i | 10µM* | u | -16
CCOC(=O)c1c(C)[nH]c(CCC(=O)Nc2ccccc2C(=O)OC)c1C | -8% | -11% | -8% | x | -73*
COc1ccc(NC(=O)C(C)Sc2cc(-c3ccccc3)nc(C)n2)cc1Cl (configuration not stated) | -23% | -17% | 0% | x | u
C/C(=N\NC(=O)c1ccncc1)c1cccc(NC(=O)c2ccc(C(C)(C)C)cc2)c1 | -19% | -24% | -1% | 10µM* | 64
CC(C)Oc1ccc(-c2nc(NCC3CCCO3)c3ccccc3n2)cc1 (configuration not stated) | -5% | -20% | u | 11µM* | -78*
CC(C)c1ccc(NC(=O)CN2CCN(c3ccccn3)CC2)cc1 | x | x | -5% | -19% | -35
COc1ccc(C(=O)C[n+]2cc(Br)cc(Br)c2)cc1 | -19% | -2% | x | x | x
COc1ccc(/C=N\NC(=O)COc2ccc(Cl)cc2Cl)c(C(=O)O)c1OC | 0% | -15% | 9% | 4% | -29
O=C(Nc1cccc(-c2cn3ccccc3n2)c1)c1cnccn1 | -13% | i | 13% | 7% | 82
CCOc1ccc(C2c3c(-c4ccc(C)cc4)n[nH]c3C(=O)N2c2ccc(Cl)cc2)cc1 (configuration not stated) | u | u | -21% | x | -106*
COc1cc(OC)cc(-c2c(C#Cc3ccsc3)c3cc(-c4cc(OC)c(OC)c(OC)c4)ccc3n2C)c1 | -22% | u | -1% | -26% | 9
Nc1nc2[nH]cc(CCc3ccc(C(=O)N[C@@H](CCC(=O)O)C(=O)O)cc3)c2c(=O)[nH]1 | -12% | u | x | x | x
Cc1csc2nc(COC(=O)c3cccc(NC(=O)c4cccc(Cl)c4)c3)cc(=O)n12 | -18% | -14% | -14% | x | -21
CCN(CC)CCCNC1=C(Cl)C(=O)c2ccccc2C1=O | u | u | 28µM* | 3.2µM* | -94*
CCOC(=O)c1[nH]c(C)c(C(=O)Nc2ccccc2C)c1C | x | x | 25% | u | 2
CCCNC(=O)N1CCC2(CC1)CN(C(=O)c1ccccc1)[C@H](CO)c1[nH]c3cc(OC)ccc3c12 | x | x | x | x | -2

From PubChem
